# MCF10A rereplic: induces DNA re-replication in MCF 10a normal breast cells. actives 2.9% (n = 350,000). MCF 10A DNA re-replication, Hoechst nuclear intensity, 48 h. Potency, µM (titrated, usually from 46.1 µM), for the others: at the top dose activity, positive = re-replication, most hits filed as activators; note: potency is the fitted concentration of half-maximal effect; % of control where 0% means no effect; nearly all actives have a fitted effect of over 50% in size
# uPA generation: inhibitors of cell surface uPA generation. Potency, µM (top dose mostly 38.3 µM), inactives show at the highest dose activity change, negative = inhibition, hits mostly inhibitors. AID 540303. cell surface uPA generation assay, qHTS. actives 0.31% (n = 330,000); active = well fitted inhibition curve with a large enough effect; inconclusive = small, poorly fitted or top-dose-only effect; inactive = no such curve, though single readings can be large or run the other way; tested in mouse RAW 264.7 cells; note: potency is the fitted concentration of half-maximal effect; % is set by controls: 0 for no effect and ±100 for the full control effect; nearly all actives have a fitted effect of over 55% in size
# Giardia kill: kills Giardia lamblia; Giardia lamblia trophozoite viability; activity change, % at 7.66 µM, hits read low; actives 0.15% (n = 340,000); in the data active = activity change below about -80%; inconclusive = between about -30% and that limit;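 note: parasites exposed to compound for two days anaerobically before the ATP read; % is set by controls: 0 for no effect and ±100 for the full control effect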
#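 Trophozoite viability was measured as ATP-dependent luminescence, read 15-30 min after reagent addition. Before that, parasites at 100 cells/well were exposed to compounds for 48 h, anaerobically, at 37 deg C.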
# SW480 rerep: DNA re-replication induction in SW480 cells; SW480 DNA re-replication, Hoechst DNA content imaging, 48 h; Potency, µM (titrated, usually from 46.1 µM), for the others: at the top dose re-replication activation, most hits filed as activators; actives 1.8% (n = 340,000); AID 624297; note: potency is the fitted concentration of half-maximal effect; % of control where 0% means no effect; nearly all actives have a fitted effect of over 55% in size
#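 Image-based DNA-content assay: after two days of treatment, nuclei were labelled with the DNA dye Hoechst and imaged, and hits were compounds raising the count of nuclei showing high fluorescence intensity.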
# * = called active by the depositor; u = inconclusive; x = not tested or not shown; [ ] = dose if it differs, or a comment. An excerpt weighted towards active compounds, which were near 4.3% of everything screened. Unless noted, calls come from the whole dose curve; as a rule, active = well fitted activation curve with a large enough effect; inconclusive = small, poorly fitted or top-dose-only effect; inactive = no such curve, though single readings can be large or run the other way.
SMILES,MCF10A rereplic,uPA generation,Giardia kill,SW480 rerep
CCC(=O)NC(c1cccs1)c1cc(Cl)c2cccnc2c1O (configuration not stated),20%,7.1µM*,-2,u
COc1cc(CN(C2CCCCC2)S(=O)(=O)c2ccc(S(=O)(=O)N(C)C3CCCCC3)cc2)cc(OC)c1OC,11%,1%,-4,4%
CCN(CC)CCCNc1ccc2ncn3c4ccc(O)cc4c(=O)c1c23,u,-8%,-8,7.3µM*
Fc1ccc(CCNc2ncnc3nc[nH]c23)cc1,x,x,22,x
C=CCn1c(SCc2csc(C)n2)nc2sc3c(c2c1=O)CCCC3,16µM*,4%,-6,3%
CCOC(=O)Cc1csc(NC(=O)CSc2nnc(-c3ccncc3)o2)n1,16%,-4%,-8,15µM*
O=C(Cc1ccc(-c2ccccc2)cc1)NCc1ccccc1,0.12µM*,-9%,2,1.3µM*
COCC(=O)N1CCC2CC1c1cc(Cl)ccc12 (configuration not stated),-1%,3%,-14,7%
Cc1cc(C)cc(NC(=O)Cn2nnc(C(=O)NCc3ccc(F)cc3)c2N)c1,u,0%,16,29µM*
COC(=O)c1ccc(NC(=O)c2nc(S(=O)(=O)Cc3cccc(C)c3)ncc2Cl)cc1,11%,-3%,9,u
COC(=O)c1ccc(Cl)c(NS(=O)(=O)c2ccc3c(c2)OCCO3)c1,u,-16%,-6,18µM*
CCCCn1c(N)c(N(Cc2ccccc2OC)C(=O)c2ccc([N+](=O)[O-])s2)c(=O)[nH]c1=O,u,3%,2,21µM*
Cc1cc(C)c2c(c1)/C(=N/Nc1ccc(S(N)(=O)=O)cc1[N+](=O)[O-])CCC2,2.3µM*,18%,6,-7%
CC(C)(C)c1ccc(OCC(=O)Nc2ccc(-c3nc4cccnc4o3)cc2)cc1,16µM*,8%,-11,14%
COc1cccc(F)c1C(C[N+](=O)[O-])c1c(N)n(C)c(=O)n(C)c1=O (configuration not stated),7.3µM*,u,-21,4.1µM*
O=C(Nc1ccc2ccccc2n1)c1ccccc1Cl,-1%,u,-7,2%
CCC/C(O)=C1\C(=O)CC(C)(C)CC1=Nc1ccc(OC)cc1OC,21µM*,-14%,-5,18µM*
CC12CCC(=O)N1C(C(=O)N1CCN(c3ccc([N+](=O)[O-])cc3)CC1)CS2 (configuration not stated),1%,2%,15,0%
Cc1cc(NC(=O)c2ccc([N+](=O)[O-])o2)ccc1NC(=O)c1ccco1,u,u,-94*,2.3µM*
COc1ccc(/C=c2\s/c(=C/C(=O)c3ccc(C)cc3)[nH]c2=O)c(OC)c1,4.1µM*,1%,22,u
Cc1ccc(NC(=O)CCn2c(=O)c3cccn3c3ccccc32)c(C)c1,3%,-4%,12,3%
CC(=O)c1ccc(N2C(=O)C3C(C2=O)C(C(=O)c2ccc(Cl)cc2)N2CCCC32)cc1 (configuration not stated),12µM*,-10%,-13,u
Nc1nc(SCc2ccc(Br)cc2)c2ncn(C3OC(CO)C(O)C3O)c2n1 (configuration not stated),-45%,2%,-23,-6%
O=C(O)c1ccc(-c2ccc(/C=C3\NC(=O)N(Cc4ccc(Cl)cc4)C3=O)o2)cc1Cl,11µM*,-1%,51,7.3µM*
COc1cc(/C=C/C(=O)/C=C(O)/C=C/c2ccc(O)c(OC)c2)ccc1O,33µM*,u,-13,30µM*
SMILES,MCF10A rereplic,uPA generation,Giardia kill,SW480 rerep
COc1ccccc1Oc1ccc(NC(=O)Cc2ccccc2)cc1,5%,-7%,2,-12%
COC1=CC(=O)c2ccccc2C1=O,18µM*,5µM*,-16,u
O=C(NCCN1CCN(c2ccccc2)CC1)c1ccc2c(c1)[nH]c(=S)n1c3ccccc3nc21,u,0%,-8,-4%
O=C(CSc1nnc(NC(=O)c2cccc(F)c2)s1)NCC1CCCO1 (configuration not stated),0%,u,-12,-4%
Cc1ccnc(NS(=O)(=O)c2ccc(NC(=O)c3ccc([N+](=O)[O-])s3)cc2)n1,12µM*,-11%,6,18µM*
CC1CC1c1ccc(/C=C(\C#N)C(=O)Nc2ccccc2Cl)o1 (configuration not stated),16µM*,2%,9,4%
CCCCCCCCCCCC(=O)OCC(O)CO (configuration not stated),0%,x,x,-1%
O=CNc1ccc2c3c(cccc13)-c1ccccc1-2,u,1%,-5,2.3µM*
COC(=O)c1c(NC(=O)CC2SC(N)=NC2=O)sc2c1CCC(C(C)(C)C)C2 (configuration not stated),23µM*,1%,6,24%
O=S(=O)(Nc1ccc(Cl)nn1)c1ccccc1,13µM*,u,-22,u
CCN1CCc2c(sc(NC(=O)Nc3ccc(Cl)c(Cl)c3)c2C(N)=O)C1,9.2µM*,-5%,-8,15µM*
O=C(NCCc1ccco1)C(=O)NCC1CCCN1S(=O)(=O)c1ccccc1 (configuration not stated),u,-11%,-9,16µM*
COc1ccc2cc(S(=O)(=O)c3ccccc3)c(=O)oc2c1,u,u,15,u
C=C(C)c1sc(-c2ccc(Cl)cc2)nc1C,8%,-4%,1,-23%[9.22 µM]
Cc1ccc(NC(=O)CSc2nc(-c3ccco3)cc(C(F)(F)F)n2)cc1C,1.2µM*,x,0,2.6µM*
O=C(CSc1nnc(-c2cccc(Br)c2)o1)N1CCNC1=O,-1%,-1%,23,-5%
CCCN(Cc1ccccc1)C(=S)NC(=O)c1ccccc1[N+](=O)[O-],3%,1%,5,-4%
COc1ccccc1C(C)Nc1nc(-c2cccnc2)nc2ccccc12 (configuration not stated),u,4%,8,-15%
NS(=O)(=O)c1ccc(O)c(NC(=O)c2ccc([N+](=O)[O-])o2)c1,u,-2%,-20,12µM*
CC(=O)C1=C(C)NC(SCC(=O)c2ccc(F)cc2)=C(C#N)C1CC(C)C (configuration not stated),18µM*,9%,8,u
C=CCn1c(C)cc(C(=O)Cn2ncc(Cl)c(Cl)c2=O)c1C,5.8µM*,4%,-23,2.9µM*
Oc1c(Br)cc(Br)cc1CNc1ccc(F)cc1,u,3%,-1,0%
CCCCNC(=O)c1ccc(/C=C2\Oc3ccccc3N(C)C2=O)cc1,u,0%,14,u
COc1ccc(-n2c(SCC(=O)O)nc3sc4c(c3c2=O)CCCC4)cc1,-4%,2%,19,-9%
COc1ccc(CC(=O)Nc2ccccc2-c2ccccc2)cc1OC,3%,x,-4,1%
SMILES,MCF10A rereplic,uPA generation,Giardia kill,SW480 rerep
CCOC(=O)c1c(NC(=O)/C=C/c2ccc3c(c2)OCO3)sc(C)c1CC,8.2µM*,0%,-7,2%
CCNC(=O)N(CC)C[C@H]1N[C@@](Cc2ccccc2)(C(=O)OC)[C@H]2C(=O)N(C)C(=O)[C@@H]12,-6%,-6%,9,u
COc1ccccc1N(C)S(=O)(=O)c1ccc(C(=O)NCC2CCCCC2)cc1,14%,-6%,-10,-12%
Cc1cc(OCCOc2cccc3cccnc23)cc(C)c1Cl,23µM*,14%,10,11%
COc1ccc(-n2ncc3c(=O)n(CC(=O)NC(C)C)cnc32)cc1,0.92µM*,38%,6,-5%
C/C=C1/NN(CCCN2CCN(c3cccc(Cl)c3)CC2)C(=O)N1CCOc1ccccc1,u,x,x,2%
Cc1ccc(CN2C(=O)[C@@H]3Cc4c([nH]c5ccccc45)C(C)(C)N3C2=O)cc1,u,-3%,13,-10%
